# Experimental data taken from PubChem BioAssay (EPA / NIEHS).
# Inconclusive results are not listed. The source made the active and inactive calls. How the source made its calls: active means hit-call score of the fitted dose curve at least 0.9, where 1 is the maximum; inconclusive means response in the unintended direction; inactive means score below 0.9.
# Assay: Tanguay_ZF_120hpf_AXIS_legacy: (Legacy) Oregon State University Tanguay Lab 120 Hour Post-fertilization zebrafish Assay for Body Axis Malformation (AID 2283635);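 on AC50: potency for an increased fraction of larvae scored with body axis malformation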
# Outline: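 Tropical 5D wild-type zebrafish embryos, dechorionated with pronase at 4 hpf, were placed singly in wells at 6 hpf and exposed statically to test chemical (0.64% DMSO final) at 28C until 120 hpf, then scored by brightfield for body axis defects.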
Structure (SMILES),outcome,AC50
Cc1ccccc1[N+](=O)[O-],inactive,
Cc1cc2c3c(c1)C(c1ccccc1)=N[C@@H](NC(=O)c1ccncc1)C(=O)N3CC2,inactive,
CCSC(=O)N(CC)C1CCCCC1,inactive,
CC1=C2C[C@H]3[C@@H](CC=C4C[C@@H](O)CC[C@@]43C)[C@@H]2CC[C@]12O[C@@H]1C[C@H](C)CN[C@H]1[C@H]2C,,330 nM (active)
CCCN(CCC)N=O,inactive,
CCC(=O)O[C@H]1CC[C@H]2[C@@H]3CCC4=CC(=O)CC[C@]4(C)[C@H]3CC[C@]12C,inactive,
O=C(O)C(F)(F)C(F)(F)C(F)(F)C(F)(F)C(F)(F)F,inactive,
CCNc1nc(NC(C)C)nc(SC)n1,inactive,
Cc1ccccc1CO[C@@H]1C[C@@]2(C(C)C)CC[C@]1(C)O2,inactive,
CCC(C)(CC)c1cc(NC(=O)c2c(OC)cccc2OC)on1,inactive,
Oc1ccc(Cl)cc1Cl,inactive,
O=S(=O)(O)C(F)(F)C(F)(F)C(F)(F)C(F)(F)F,inactive,
COc1ccc(O)c(C(C)(C)C)c1,inactive,
c1ccc(-c2ccccc2)cc1,inactive,
CN(C)c1nc(=O)n(C2CCCCC2)c(=O)n1C,inactive,
Cc1cc(O)ccc1Cl,inactive,
O=C(NC(=O)c1cc(F)c(F)cc1Cl)Nc1cc(F)ccc1N1CCC(C(=O)O)CC1,inactive,
Nn1cnnc1,inactive,
O=C(O)C(F)(F)C(F)(F)C(F)(F)C(F)(F)C(F)(F)C(F)(F)C(F)(F)C(F)(F)C(F)(F)F,inactive,
CCCCCCCCOC(=O)c1ccccc1C(=O)OCCCCCCCC,inactive,
Clc1ccc(C(Cl)(Cl)Cl)cc1,inactive,
O=S(=O)(O)C(F)(F)C(F)(F)C(F)(F)C(F)(F)C(F)(F)C(F)(F)F,inactive,
C=CC(N)=O,inactive,
Cc1cccc(C)c1N,inactive,
N#Cc1ccc(N(CC(N)=O)CC(F)(F)F)cc1C(F)(F)F,inactive,
CCOCCOC(C)=O,inactive,

# Assay: Tanguay_ZF_120hpf_EYE_legacy: (Legacy) Oregon State University Tanguay Lab 120 Hour Post-fertilization zebrafish Assay for Eye Malformation (AID 2283636);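 further: binary presence or absence of eye malformation scored by brightfield in 120 hpf larvae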
# Outline: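 Dechorionated wild-type Tropical 5D zebrafish embryos were exposed statically from 6 hpf, one per well, to 120 hpf at 28C in sealed, foil-covered plates with 0.64% DMSO. Eye malformation was scored present/absent by brightfield microscopy against DMSO controls.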
row,Structure (SMILES),outcome
1,Cc1ccccc1[N+](=O)[O-],inactive
2,Cc1cc2c3c(c1)C(c1ccccc1)=N[C@@H](NC(=O)c1ccncc1)C(=O)N3CC2,inactive
3,CCOP(=S)(OCC)SCSC(C)(C)C,inactive
4,Cc1ccccc1O,inactive
5,CC1=C2C[C@H]3[C@@H](CC=C4C[C@@H](O)CC[C@@]43C)[C@@H]2CC[C@]12O[C@@H]1C[C@H](C)CN[C@H]1[C@H]2C,inactive
6,CCCN(CCC)N=O,inactive
7,CCC(=O)O[C@H]1CC[C@H]2[C@@H]3CCC4=CC(=O)CC[C@]4(C)[C@H]3CC[C@]12C,inactive
8,O=C(O)C(F)(F)C(F)(F)C(F)(F)C(F)(F)C(F)(F)F,inactive
9,CCNc1nc(NC(C)C)nc(SC)n1,inactive
10,Cc1ccccc1CO[C@@H]1C[C@@]2(C(C)C)CC[C@]1(C)O2,inactive
11,CCC(C)(CC)c1cc(NC(=O)c2c(OC)cccc2OC)on1,inactive
12,Oc1ccc(Cl)cc1Cl,inactive
13,O=S(=O)(O)C(F)(F)C(F)(F)C(F)(F)C(F)(F)F,inactive
14,COc1ccc(O)c(C(C)(C)C)c1,inactive
15,c1ccc(-c2ccccc2)cc1,inactive
16,CN(C)c1nc(=O)n(C2CCCCC2)c(=O)n1C,inactive
17,Cc1cc(O)ccc1Cl,inactive
18,C1CC2OC2CC1C1CO1 (stereo unspecified),inactive
19,O=C(NC(=O)c1cc(F)c(F)cc1Cl)Nc1cc(F)ccc1N1CCC(C(=O)O)CC1,inactive
20,Nn1cnnc1,inactive
21,CCCCCCCCOC(=O)c1ccccc1C(=O)OCCCCCCCC,inactive
22,Clc1ccc(C(Cl)(Cl)Cl)cc1,inactive
23,O=S(=O)(O)C(F)(F)C(F)(F)C(F)(F)C(F)(F)C(F)(F)C(F)(F)F,inactive
24,C=CC(N)=O,inactive
25,Cc1cccc(C)c1N,inactive
26,N#Cc1ccc(N(CC(N)=O)CC(F)(F)F)cc1C(F)(F)F,inactive
27,CC#Cc1cc(C)nc(Nc2ccccc2)n1,inactive
28,CCCCCCOC(=O)c1ccccc1C(=O)OCCCCCC,inactive
29,ClC1=C(Cl)[C@]2(Cl)[C@@H]3[C@@H]4C[C@@H]([C@H]5O[C@@H]45)[C@@H]3[C@@]1(Cl)C2(Cl)Cl,inactive
30,CCCCCCCCCc1ccc(O)cc1,inactive
